This note sets out measurements from PubChem BioAssay (NCI).

Assay [1] can be described thus: NCI Yeast Anticancer Drug Screen. Data for the rad50 strain (AID 155).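 Also: 0% = growth of vehicle-only cultures of the same strain.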 To be noted: S. cerevisiae rad50 strain growth inhibition; at 50.0 µM; stronger effect = higher value. In outline: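 Inhibition values express reduced yeast growth in compound-treated cultures relative to vehicle-treated controls.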
The nature of assay [2]: NCI Yeast Anticancer Drug Screen. Data for the mec2-1 strain (AID 157). To be noted: S. cerevisiae mec2-1 strain, at 50.0 µM, stronger effect = higher value. In outline: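 Strain: mec2-1 (DNA repair/cell cycle alteration). Compound exposure, then growth measured; inhibition expressed relative to vehicle.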
The nature of assay [3]: NCI Yeast Anticancer Drug Screen. Data for the sgs1 mgt1 strain (AID 161).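 Also: 0% = growth of cultures given vehicle only.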 To be noted: S. cerevisiae sgs1 mgt1 strain, at 50.0 µM, stronger effect = higher value. The method in brief: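 Read-out: growth inhibition vs vehicle controls. Cells: mutant yeast strain deficient in DNA damage repair.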
Assay [4] is described as follows: NCI Yeast Anticancer Drug Screen. Data for the cln2 rad14 strain (AID 165).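 Also: 0% = growth equal to vehicle treated cultures.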 Particulars: S. cerevisiae cln2 rad14 strain, at 50.0 µM, stronger effect = higher value. The method in brief:
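Compounds are applied to the cln2 rad14 yeast strain, and growth is then compared with that of vehicle-treated cultures to give inhibition.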

A short description of assay [5]: NCI Yeast Anticancer Drug Screen. Data for the bub3 strain (AID 167). Particulars: S. cerevisiae bub3 mutant strain, at 50.0 µM, stronger effect = higher value. In outline:
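Steps: expose the mutant yeast strain to compound; grow alongside vehicle-treated cultures; measure growth; express inhibition against the vehicle cultures.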

The nature of assay [6]: NCI Yeast Anticancer Drug Screen. Data for the mlh1 rad18 strain (AID 175). Particulars: S. cerevisiae mlh1 rad18 strain growth inhibition; at 50.0 µM; stronger effect = higher value. In outline: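 Read-out is yeast growth inhibition, calculated against vehicle-only controls. The compound was applied to a strain engineered with DNA damage repair alterations.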

About 79,000 compounds went through this panel and 15% of them were active in at least one assay; those are over-represented in the sample as a whole. A number with no mark means an inactive call. Calls of active or inactive are those of the source. Rule as the data show it: active = growth inhibition above about 70%; inactive = the rest.

As to `CCC/C(=N/NC(N)=O)C1=CCCCC1`, the growth inhibition is 0.45% in assay [1]; -5.45% in assay [2]; -2.6% in assay [3]; -28.4% in assay [4]; -18.9% in assay [5]; 3.4% in assay [6].
Turning to `OCCSCc1ccccc1`, the growth inhibition in assay [1] is 29.6%; in assay [2] it was 0.3%; in assay [3] it was -6.1%; in assay [4], 7.2%; in assay [5], -13.7%; in assay [6], -1.3%.
Consider `NCCSC(O)(C(F)(F)F)C(F)(F)F`, for which the growth inhibition in assay [1] was 19.6%; in assay [2], 8.85%; in assay [3] it was 3.05%; in assay [4], -15.2%; in assay [5], 1.2%; in assay [6], 23%.
For `CCOC(=O)C1CCc2ccccc2C1=O` (stereo not drawn), the growth inhibition was -2.95% in assay [1]; -12.3% in assay [2]; 5.85% in assay [3]; -3.35% in assay [4]; 14.6% in assay [5]; -4.95% in assay [6].
As to `Cc1ccc(S(=O)(=O)N2CCCC(O)c3ccccc32)cc1` (stereo not drawn), the growth inhibition in assay [1] was -18.2%; in assay [2], -15.8%; in assay [3] it was -29.4%; in assay [4], 11.7%; in assay [5], 6.65%; in assay [6], 3.85%.
Take `CSc1n[nH]c(=O)c2nc[nH]c12`: the growth inhibition was -9.3% in assay [1]; -9.2% in assay [2]; 0.55% in assay [3]; -34.5% in assay [4]; 7.75% in assay [5]; -5.2% in assay [6].
As for `Clc1ccccc1Nc1c2ccccc2nc2ccccc12`, the growth inhibition in assay [1] was 94.5% (active); in assay [2], 98.1% (active); in assay [3], 85.1% (active); in assay [4], 96.3% (active); in assay [5] it was 88.7% (active); in assay [6], 97.7% (active).
As to `COC(=O)c1cc(Cl)ccc1Br`, the growth inhibition is 17.4% in assay [1]; 14.1% in assay [2]; -0.05% in assay [3]; 14.8% in assay [4]; -3.85% in assay [5]; 43% in assay [6].
In the case of `CC(=O)NC1C(OC2C(CO)OC(OCC3OC(n4ccc(N)nc4=O)C(O)C3O)C(NC(C)=O)C2O)OC(CO)C(O)C1O` (stereo not drawn), the growth inhibition in assay [1] was 31.9%; in assay [2], 48.4%; in assay [3], 2.1%; in assay [4] it was -16.2%; in assay [5] it was -3.45%; in assay [6], 89.2% (active).
For the molecule `CCCC/C=C/C1C=CC(CCCCCCCC(=O)OCC)C(C(=O)OCC)C1` (stereo not drawn) (tested in a mixture with another compound), the growth inhibition in assay [1] is 21%; in assay [2], 8.75%; in assay [3], 20%; in assay [4] it was 17.4%; in assay [5], 2.2%; in assay [6], -13.4%.
As for `Cn1cnnc1Sc1c([N+](=O)[O-])ncn1C`, the growth inhibition was -3.3% in assay [1]; -5.25% in assay [2]; -5% in assay [3]; 22.5% in assay [4]; 15.6% in assay [5]; -11.6% in assay [6].
As for `C/C(=N\N=P(c1ccccc1)(c1ccccc1)c1ccccc1)c1ccccc1`, the growth inhibition in assay [1] was 5.15%; in assay [2], -6.5%; in assay [3], 9.35%; in assay [4], -1.4%; in assay [5], 2.6%; in assay [6], -14.3%.
Turning to `N#[N+]c1ccc2c(c1)C(=O)c1ccccc1-2`, the growth inhibition in assay [1] was 3.2%; in assay [2] it was 0.05%; in assay [3], -0.6%; in assay [4], -46.2%; in assay [5], 8.6%; in assay [6], -6.65%.
`Cn1c(=O)c2[nH]c(N/N=N/c3nncs3)nc2n(C)c1=O`: the growth inhibition was -67.5% in assay [1]; -117% in assay [2]; -51.9% in assay [3]; -19.8% in assay [4]; -19.4% in assay [5]; -117% in assay [6].
On to `NC1(C(=O)O)CCCC1C(=O)O` (stereo not drawn), for which the growth inhibition in assay [1] was -8.7%; in assay [2], -26.6%; in assay [3], -23.1%; in assay [4], 15.9%; in assay [5] it was -6.3%; in assay [6], -2.75%.
As to `N/N=C1\C(=O)N(C2CCCCC2)C(=O)C1C(=O)NC1CCCCC1` (stereo not drawn), the growth inhibition in assay [1] was -10.9%; in assay [2], -1.2%; in assay [3], -15%; in assay [4] it was -10.8%; in assay [5], -20.4%; in assay [6], -32.2%.
Turning to `S=c1sc2ccccc2n1CN1CCCC1`, the growth inhibition in assay [1] is 6.1%; in assay [2], 0.05%; in assay [3], 29.9%; in assay [4] it was 11.9%; in assay [5], 8.3%; in assay [6], -6.65%.
Take `CC1C(NNC(N)=O)Oc2cc3c(cc2C1c1ccccc1O)OCO3` (stereo not drawn): the growth inhibition in assay [1] is -5.7%; in assay [2], -25.4%; in assay [3] it was 11.8%; in assay [4] it was 10.2%; in assay [5], -11.1%; in assay [6], -4.75%.
`Cn1c(C(F)(F)F)nc2nc(Cl)c(Cl)nc21`: the growth inhibition was 16.6% in assay [1]; 0.05% in assay [2]; 20.7% in assay [3]; 21.2% in assay [4]; -32% in assay [5]; 46% in assay [6].
Turning to `CC(C)N(C(=O)c1cccc2ccccc12)C(C)C`, the growth inhibition in assay [1] is 16.4%; in assay [2], 6.95%; in assay [3], 8.35%; in assay [4] it was 4.55%; in assay [5], 8%; in assay [6], 32.2%.
For the molecule `CC(C)c1cc(C(C)C)c(B(c2ccccc2)c2ccccc2)c(C(C)C)c1B(c1ccccc1)c1ccccc1`, the growth inhibition in assay [1] is -13.7%; in assay [2], 4.8%; in assay [3] it was 18.4%; in assay [4] it was 6.3%; in assay [5] it was 6.35%; in assay [6] it was 13.9%.
Consider `CCCCCN(CCCCC)CC(O)c1ccc2cc3c(nc2c1)CCCC3` (stereo not drawn), for which the growth inhibition in assay [1] is 6.2%; in assay [2], 10.2%; in assay [3] it was 26.9%; in assay [4], 5.25%; in assay [5] it was -7.2%; in assay [6], 1.5%.
On to `CC1OC(C)(c2ccc(Cl)cc2)OCC1(C)C` (stereo not drawn), for which the growth inhibition in assay [1] is -2.45%; in assay [2] it was -1.15%; in assay [3], 2.5%; in assay [4], -26.6%; in assay [5], 17.8%; in assay [6], 16.9%.
Take `O=C(Cn1cc[n+](CC(=O)c2ccccc2)c1)c1ccccc1`: the growth inhibition in assay [1] is -5.45%; in assay [2] it was 4.7%; in assay [3] it was -4%; in assay [4] it was -36.6%; in assay [5], 6.05%; in assay [6], 63.4%.
With `COc1cc([N+](=O)[O-])ccc1NC(=O)Nc1nccs1`, the growth inhibition in assay [1] is 5.75%; in assay [2], 29.9%; in assay [3], 11.9%; in assay [4], -9.25%; in assay [5], 22.4%; in assay [6], -37.3%.
For `O=C(O)CCC(=O)OCc1ccccc1`, the growth inhibition in assay [1] is 3.15%; in assay [2], 22.6%; in assay [3], -22.1%; in assay [4], -16.6%; in assay [5], -11.2%; in assay [6], 0.8%.
For the molecule `CN1CCC2(C1)C1CC3CC(C1)CC2C3` (stereo not drawn), the growth inhibition was 1.2% in assay [1]; -13.9% in assay [2]; -8.5% in assay [3]; -7.3% in assay [4]; 3.4% in assay [5]; -9.35% in assay [6].
Consider `CCc1cccc(C)c1NC(=O)CC1C(=O)Nc2ccccc2S1=O` (stereo not drawn), for which the growth inhibition in assay [1] was -6.1%; in assay [2] it was -0.9%; in assay [3], 13.2%; in assay [4] it was -63.7%; in assay [5], 9.85%; in assay [6], 27.4%.
Turning to `CCN(CC)C(=O)c1cccc(N)c1`, the growth inhibition in assay [1] was 12.6%; in assay [2], -11.3%; in assay [3], 11.5%; in assay [4] it was 11%; in assay [5] it was 25.3%; in assay [6] it was 14%.
Regarding `COC(=O)NS(=O)(=O)C1=Cc2cccc3cccc1c23`, the growth inhibition in assay [1] is 8.55%; in assay [2] it was 4.95%; in assay [3], 9.25%; in assay [4], 9.75%; in assay [5], 6.35%; in assay [6], 8.4%.
Regarding `Cc1ccc(C(C)C)cc1[N+](=O)[O-]`, the growth inhibition is 9.9% in assay [1]; -3.55% in assay [2]; -17.7% in assay [3]; -41% in assay [4]; -13.6% in assay [5]; -21.3% in assay [6].
For the molecule `O=C([O-])C[n+]1ccccc1`, the growth inhibition was -11.3% in assay [1]; -2.75% in assay [2]; -14.5% in assay [3]; -35.9% in assay [4]; -19.1% in assay [5]; -14.4% in assay [6].
For `Cc1cc(N(C)C)c([N+](=O)[O-])cc1C=O`, the growth inhibition in assay [1] is 5.9%; in assay [2], 13.8%; in assay [3], -13.3%; in assay [4], -22.4%; in assay [5] it was -24.9%; in assay [6], -5.8%.
For the molecule `N#CCCN(Cc1ccccc1)C(=S)Nc1cccc(C(F)(F)F)c1`, the growth inhibition in assay [1] was 75.8% (active); in assay [2] it was 53%; in assay [3], 85.2% (active); in assay [4] it was 81.5% (active); in assay [5], 70.1% (active); in assay [6], 78% (active).
`C=C1OC(c2ccccc2NC)=NC12CCCCC2`: the growth inhibition was -11.6% in assay [1]; -51.5% in assay [2]; -9.9% in assay [3]; -2.65% in assay [4]; -14.8% in assay [5]; -11.2% in assay [6].
Turning to `CCSC1=C(SCC)C(=O)C(SCC)=C(SCC)C1=O`, the growth inhibition in assay [1] was -1.25%; in assay [2] it was 16.1%; in assay [3], 13.9%; in assay [4] it was -22.4%; in assay [5] it was -1.65%; in assay [6], 15.4%.
As to `CCCCc1c2c(nc3c1CCC/C3=C\c1ccccc1)C(=O)CCC2`, the growth inhibition is 15.8% in assay [1]; 9.1% in assay [2]; 3.2% in assay [3]; 12.2% in assay [4]; 30.6% in assay [5]; 18.1% in assay [6].
In the case of `CCOC(=O)C(NC(=O)CC)(C(F)(F)F)P(=O)(OCC)OCC` (stereo not drawn), the growth inhibition in assay [1] was -22.5%; in assay [2] it was -12.3%; in assay [3], -35.7%; in assay [4], -11.8%; in assay [5], 14.1%; in assay [6] it was -9.35%.
